Measurements as given in PubChem BioAssay (NCATS).
Unmarked numbers belong to inactive results. Calls of active or inactive are those of the source. How the calls were made is not given here.

tested on: HIV-1 nucleocapsid protein NCp7 (binding to TG oligonucleotide); assay: HIV Nucleocapsid (AID 346); details: HIV-1 NC / fluorescein-TGTGTGTG probe, fluorescence polarization;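 further: potency is for inhibitors that block NC binding and lower polarization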
Method: NCGC Assay Overview: HIV-1 nucleocapsid protein (HIV-1 NC) is a small (6.5 kDa) basic zinc-finger protein which participates in packaging of viral genomic RNA. The spacing and metal-chelating residues (3 Cys, 1 His) of the Cys-X2-Cys-X4-His-X4-Cys Zn fingers are conserved among all known retroviruses (J. Med. Chem. 1998, 41, 1371-1381). HIV-1 NC was assayed for its binding to the consensus sequence single-stranded 5'-TGTGTGTG. […] High salt was included to increase the stringency of binding and inhibitor screen. Reducing agents and zinc were present to stabilize the nucleocapsid zinc-finger protein.
NCGC Assay Protocol Summary: Buffer. Hepes pH 7.5, 250mM NaCl, 1uM ZnCl2. 0.004% polyethylene glycol 20000. TCEP (100 uM) and 2-Mercaptoethanol (5 mM), added fresh the day of the experiment. Reagents/Controls. 10 nM TG4xF only in columns 3 and 4 as negative control. 10 nM TG4xF/100 nM HIV-1 NC in columns 1, 2, 5-48. Titration of control compound NSC-13778 (from 20 mM, then 1:2) pin-transferred to column 2. Assay Steps. Two uL of reagents were dispensed to 1536-well Kalypsys black plates. The plates were centrifuged for 1 min at 1000 rpm. Compounds and controls (20 nL) were transferred via Kalypsys PinTool. The plates were incubated for 1 hr at room temperature, and then read on ViewLux (Perkin-Elmer). High-throughput CCD imager using fluorescein polarization filter set and 45 seconds exposure time.
Potency means the concentration at half of the fitted maximal effect.

Row | SMILES | Potency
1 | CS(=O)(=O)Nc1cccc(-c2nc(NCCN3CCOCC3)c3ccccc3n2)c1 | > 20 µM
2 | O=C(c1cc(C(F)(F)F)cc(C(F)(F)F)c1)N1CCC[C@@]2(CCN(c3ccncc3)C2)C1 | > 20 µM
3 | O=C(c1csnn1)N1CCC[C@@]2(CCN(c3ccccn3)C2)C1 | > 20 µM
4 | COc1ccc(CNc2ncnc3ccc(-c4ccccc4C#N)cc23)c(OC)c1 | > 20 µM
5 | COc1cccc(Cn2c(=O)cnc3cnc(N(C)C)nc32)c1 | > 20 µM
6 | COc1cccc(Cn2c(=O)c(-c3ccccc3)nc3cncnc32)c1 | > 20 µM
7 | COc1ccc(-n2c(=O)c(C)nc3cnc(Nc4cccc(OC)c4)nc32)cc1 | > 20 µM
8 | O=C(c1csnn1)N1CCC2(CC1)CN(c1ncccn1)C2 | > 20 µM
9 | CN1CCN(c2ncnc3ccc(-c4ccoc4)cc23)CC1 | > 20 µM
10 | Cn1cccc1C(=O)N1CCC[C@@]2(CCN(c3ccccc3)C2)C1 | > 20 µM
11 | Clc1ccccc1-c1nc(Nc2ccncc2)c2ccccc2n1 | > 20 µM
12 | COc1ccc(Oc2ncc3ncc(=O)n(C[C@H]4CCCO4)c3n2)cc1 | > 20 µM
13 | COc1cccc(-c2nccc(NCc3cccc(C)c3)n2)c1 | > 20 µM
14 | CCNc1ncc2nc(C)c(=O)n(Cc3cccc(OC)c3)c2n1 | > 20 µM
15 | CCNc1ncc2nc(-c3ccccc3)c(=O)n(Cc3cccs3)c2n1 | > 20 µM
16 | COc1ccccc1CN1CCC2(CCNCC2)CC1 | > 20 µM
17 | COCCn1c(=O)c(-c2ccc(OC)cc2)nc2cnc(Oc3cccc(Cl)c3)nc21 | > 20 µM
18 | Cc1noc(C)c1C(=O)N1CCC[C@@]2(CCN(C(=O)Nc3ccccc3)C2)C1 | > 20 µM
19 | O=C(Nc1ccccc1)N1CC2(CCN(C(=O)c3ccco3)CC2)C1 | > 20 µM
20 | Cc1noc(C)c1-c1nc(NCCN2CCOCC2)c2ccccc2n1 | > 20 µM

Row | SMILES | Potency
21 | COc1ccc2[nH]cc(CCNc3ncncc3-c3cccc(NS(C)(=O)=O)c3)c2c1 | > 20 µM
22 | Cc1cccc(CNc2ncnc3ccc(-c4cccc(C#N)c4)cc23)c1 | > 20 µM
23 | CN(C)Cc1ccccc1-c1nccc(N(C)Cc2ccco2)n1 | > 20 µM
24 | Cc1noc(C)c1-c1ccc2ncnc(N3CCC(C(=O)O)CC3)c2c1 | > 20 µM
25 | CN(C)c1ccc(-c2nc(NCc3cccnc3)c3ccccc3n2)cc1 | > 20 µM
26 | COc1ccccc1CCn1c(=O)c(-c2cccc(Cl)c2)nc2cncnc21 | > 20 µM
27 | CN(C)C(=O)c1ccc(-c2ccc3ncnc(NC4CC4)c3c2)cc1 | > 20 µM
28 | COc1ccc(-c2nc3cnc(N4CCN(C)CC4)nc3n(Cc3cccc(OC)c3)c2=O)cc1 | > 20 µM
29 | O=C(c1ccco1)N1CCC2(CC1)CCN(c1ncccn1)CC2 | > 20 µM
30 | Cc1nc2cnc(N3CCNCC3)nc2n(C2CC2)c1=O | > 20 µM
31 | Cn1c(=O)c(-c2ccc(Cl)cc2)nc2cnc(N3CCNCC3)nc21 | > 20 µM
32 | COc1cccc(-c2nccc(NC3CCNCC3)n2)c1 | > 20 µM
33 | O=C(Oc1ccccc1)N1CCC2(CCCN(c3ccccn3)C2)CC1 | > 20 µM
34 | O=c1cnc2cnc(N3CCOCC3)nc2n1C1CC1 | > 20 µM
35 | O=C(c1ccncc1)N1CCC2(CCCN(c3ccccn3)C2)CC1 | > 20 µM
36 | FC(F)(F)c1cc(CN2CC[C@@]3(CCCNC3)C2)cc(C(F)(F)F)c1 | > 20 µM
37 | FC(F)(F)c1ccccc1-c1ccc2ncnc(NC3CCNCC3)c2c1 | > 20 µM
38 | CC(=O)NCCNc1cc(-c2ccccc2C(F)(F)F)ncn1 | > 20 µM
39 | N#CCCn1c(=O)cnc2cnc(Nc3ccccc3)nc21 | > 20 µM
40 | CN(C)c1ncc2nc(-c3cccs3)c(=O)n(C3CC3)c2n1 | 0.297 µM (active)
